NOD2 RIPK2 PPI – NOD2-RIPK2 protein interaction inhibition. O43353. CHO BLA complementation NOD2-RIPK2, CCF4 ratio. inhibition, % at 4.98 µM. hit rate 0.38% among 360,000. AID 624267; in the data active = inhibition above about 21%
Target sequence (O43353 whole entry, looked up): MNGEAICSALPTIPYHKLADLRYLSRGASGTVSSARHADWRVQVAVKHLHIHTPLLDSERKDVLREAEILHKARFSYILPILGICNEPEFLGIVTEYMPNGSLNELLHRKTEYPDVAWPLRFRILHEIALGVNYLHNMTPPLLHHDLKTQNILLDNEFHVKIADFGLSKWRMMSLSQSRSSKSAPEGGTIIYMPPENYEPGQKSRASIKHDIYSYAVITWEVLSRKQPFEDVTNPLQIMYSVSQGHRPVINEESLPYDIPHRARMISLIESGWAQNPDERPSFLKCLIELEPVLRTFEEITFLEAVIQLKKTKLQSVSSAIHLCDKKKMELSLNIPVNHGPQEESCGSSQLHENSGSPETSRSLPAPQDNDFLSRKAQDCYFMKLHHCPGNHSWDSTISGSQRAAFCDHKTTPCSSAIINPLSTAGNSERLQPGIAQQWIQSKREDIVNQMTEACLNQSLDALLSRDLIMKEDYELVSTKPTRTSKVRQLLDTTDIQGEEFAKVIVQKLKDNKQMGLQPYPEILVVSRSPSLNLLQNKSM
TLR9-MyD88 inh – blocks human TLR9 binding to MyD88; Q9NR96+Q99836; CHO BLA complementation TLR9-MyD88, CCF4 FRET ratio; inhibition, % at 4.98 µM; hit rate 0.21% among 340,000; AID 504734;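 active = inhibition above the mean over all tested compounds plus 3 SD, cut at about 21% in these data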
HSF1 inh – HSF1 inhibition. NIH3T3-HGL HSE-luciferase, MG132-induced, luminescence 8 h; active compounds read low. activity change, negative = inhibition, % at 7.5 µM (by protocol). hit rate 0.77% among 300,000. AID 2098;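 active = more than half of replicate wells show activity change below -50%, luminescence cut by over half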;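 also: luciferase reports HSF-1 transcriptional activity via heat shock element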
TLR4-MyD88 BLA – blocks binding of human TLR4 to MyD88; inhibition, % at 8.4 µM; hit rate 0.18% among 200,000; AID 861; HeLa CL3-4 TLR4/MyD88 BLA complementation, FRET ratio; in the data active = inhibition above about 25%
HSF1 activator – increases HSF-1 driven luciferase reporter signal. AID 504408. NIH3T3-HGL HSF-1 luciferase reporter, MG132, 8 h; 100% = twice DMSO control signal. activation, % at 9 µM. hit rate 1.7% among 300,000;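 active = mean replicate activation of at least 50% with a set share of replicates each reaching 50%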
TLR4 MyD88 cnf – TLR4-MyD88 interaction inhibition confirmed | inhibition, % at 8.4 µM | hit rate 50% among 350 | HeLa CL3-4 BLA complementation, CCF4 FRET ratio | shares compounds with TLR4-MyD88 BLA | AID 941;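 active = mean inhibition across three repeat runs above about 25% carried over from the earlier screen, limit read from the data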
BLA inhibitor ct – counter-screen for TLR4-MyD88 inhibitors: beta-lactamase reporter inhibitors; hit rate 63% among 350; inhibition, % at 8.4 µM; shares compounds with TLR4-MyD88 BLA; HeLa BLA reporter, CCF4 FRET ratio; AID 1237;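 active = mean inhibition over three repeats above about 26% taken from the earlier screen, limit read from the data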;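 also: HeLa cells stably expressing beta-lactamase reporter as counterscreen for TLR4-MyD88 inhibitors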
TLR9-MyD88 cf – confirmation of human TLR9-MyD88 binding inhibitors; shares compounds with TLR9-MyD88 inh; CHO TLR9/MyD88 BLA complementation, CCF4 FRET ratio; inhibition, % at 4.98 µM; hit rate 51% among 680; AID 540250;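 active = mean inhibition across three repeats above about 21% taken from the earlier screen, limit read from the data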;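 also: blue over green emission ratio reports constitutive TLR9 MyD88 association via BLA complementation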
BLA counter-1 – non-selective beta-lactamase inhibitors in TLR9-MyD88 counter-screen; shares compounds with TLR9-MyD88 inh; CHO-BLA cells, CCF4 FRET ratio, BLA reporter; inhibition, % at 4.98 µM; hit rate 7% among 680; AID 540251;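 active = mean inhibition above a 50% cutoff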;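 also: counterscreen of TLR9-MyD88 hits on CMV-driven BLA in CHO-K1 cells; higher means less blue over green ratio so more BLA blockade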
TLR9 CHO tox – counter-screen for TLR9-MyD88 inhibitors: cytotoxicity in CHO cells; luminescence; hit rate 39% among 680; inhibition, % at 4.98 µM; AID 588336; shares compounds with TLR9-MyD88 inh; in the data active = inhibition above about 11%
NOD2 RIPK2 conf – confirmation of human NOD2-RIPK2 interaction inhibitors | shares compounds with NOD2 RIPK2 PPI | CHO cells, NOD2-RIPK2 BLA complementation, CCF4 FRET | inhibition, % at 4.98 µM | hit rate 70% among 1,200 | AID 624370;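 active = mean inhibition across replicates above a set limit taken from the earlier primary screen, cut at about 21% in these data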
BLA counter-2 – counter-screen for NOD2-RIPK2 interaction inhibitors: BLA reporter; shares compounds with NOD2 RIPK2 PPI; CHO BLA reporter, CCF4 FRET ratio, counterscreen; inhibition, % at 4.98 µM; hit rate 57% among 1,200; AID 624371;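 active = mean inhibition above the low-control mean inhibition plus three low-control SD, cut at about 11% in these data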
Of the large screens only hits and unclear results are named; the others gave an inactive call (follow-up assays come after a bar, where shown). Shown are actives, neighbours in structure and some others; about 2.4% of the full set was active somewhere.

Nc1cc(Cl)c2nonc2c1[N+](=O)[O-]	NOD2 RIPK2 PPI 74, TLR9-MyD88 inh 52 (no result: HSF1 inh, HSF1 activator) | TLR9-MyD88 cf 48 | BLA counter-1 inactive | TLR9 CHO tox 97 | NOD2 RIPK2 conf 76 | BLA counter-2 21
CCOC(=O)CC1c2ccccc2-n2nncc2CN1Cc1ccc(OC)cc1 (configuration not stated)	none (no result: HSF1 inh, TLR4-MyD88 BLA, HSF1 activator)
Cc1cc(C)cc(N2C(=O)NC(=O)/C(=C\c3cccn3-c3ccc(Cl)cc3)C2=O)c1	none
CC1=CC2/C=C(\C)CCC(O)C(O)/C=C/C(=O)C23C(=O)NC(CC(C)C)C3C1C (configuration not stated)	none
CCOc1ccccc1N1C(=O)CC(=O)NC1=O	none (no result: TLR4-MyD88 BLA)
CCC1(C)OC(c2ccccc2)=C/C(=C/C=C2C(=O)NC(=O)NC2=O)O1 (configuration not stated)	TLR9-MyD88 inh 33 | TLR9-MyD88 cf 25 | BLA counter-1 inactive | TLR9 CHO tox inactive
CCn1c(O)c(C=Nc2ccc(N3CCOCC3)cc2)c(=O)n(CC)c1=S	TLR4-MyD88 BLA 44 | TLR4 MyD88 cnf 50 | BLA inhibitor ct 69
COC(=O)C1=C(c2cccc(C#N)c2)C[C@@H]2CC[C@H]1N2C(=O)NC1Cc2ccccc2C1	none (no result: HSF1 inh, TLR4-MyD88 BLA, HSF1 activator)
C[CH2][Hg][S]c1ccccc1C(=O)O	NOD2 RIPK2 PPI active, TLR9-MyD88 inh 52 (no result: HSF1 inh, TLR4-MyD88 BLA, HSF1 activator) | TLR9-MyD88 cf 48 | BLA counter-1 inactive | TLR9 CHO tox 97 | NOD2 RIPK2 conf active | BLA counter-2 inactive
CCOP(=O)(OCC)C(NS(=O)(=O)c1ccccc1)C(Cl)(Cl)Cl (configuration not stated)	none
CC1=NCCc2c1[nH]c1cc(O)ccc21	NOD2 RIPK2 PPI 54, TLR9-MyD88 inh 32 (no result: HSF1 inh, TLR4-MyD88 BLA, HSF1 activator) | TLR9-MyD88 cf 26 | BLA counter-1 inactive | TLR9 CHO tox inactive | NOD2 RIPK2 conf 49 | BLA counter-2 51
CC(=O)OC1CC[C@]2(C#N)[C@H]3CC[C@]4(C)[C@H](C5C=CC(=O)O5)CCC4(O)C3CCC2(O)C1 (some centres not stated)	none (no result: TLR4-MyD88 BLA)
Cc1cc(OCC(=O)N2CCC(C(=O)O)CC2)c2c3c(c(=O)oc2c1)CCC3	none (no result: TLR4-MyD88 BLA)
Cc1ccc(C2CC3CCC(C2)N3Cc2ccccc2F)cc1 (configuration not stated)	none (no result: TLR4-MyD88 BLA)
Cc1cc(C)cc(N2C(=O)NC(=O)/C(=C\c3cccn3-c3ccccc3)C2=O)c1	TLR9-MyD88 inh 22 | TLR9-MyD88 cf inactive | BLA counter-1 inactive | TLR9 CHO tox inactive
CCOC(=O)[C@]12Cc3cc(C)ccc3[C@H]1N(C1CCCCC1)C(=O)c1cc(OC)ccc12	NOD2 RIPK2 PPI 62 (no result: TLR9-MyD88 inh, HSF1 inh, TLR4-MyD88 BLA, HSF1 activator) | NOD2 RIPK2 conf 73 | BLA counter-2 inactive
CC1=CC2OC3CC4OC(=O)C=CC=CC(C(C)O)OCC(O)C(C)CC(=O)OCC2(CC1O)C4(C)C31CO1 (configuration not stated)	NOD2 RIPK2 PPI 22 (no result: HSF1 inh, TLR4-MyD88 BLA, HSF1 activator) | NOD2 RIPK2 conf 21 | BLA counter-2 inactive
Cc1ccc(/C=C2\C(=O)NC(=S)N(c3ccc(F)cc3)C2=O)s1	TLR4-MyD88 BLA 26 | TLR4 MyD88 cnf inactive | BLA inhibitor ct inactive
CCOC(=O)[C@]12Cc3ccccc3[C@H]1N(C)C(=O)c1cc(OC)ccc12	none (no result: TLR9-MyD88 inh, HSF1 inh, TLR4-MyD88 BLA, HSF1 activator)
COc1cc(/C=C(/C)[N+](=O)[O-])ccc1OCc1ccccc1Cl	NOD2 RIPK2 PPI 81, TLR9-MyD88 inh 34, HSF1 activator 128 | TLR9-MyD88 cf 34 | BLA counter-1 inactive | TLR9 CHO tox 99
